Active and inactive are the calls of the source.
Columns and labels:
[1] = binders of probe aFSTL3 on microarray, primary screen, stem cell growth factor project, biochemical, small-molecule microarray, fluorescence 635/667 (AID 1064); settings: higher = more signal;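 also: measures binding of the biotinylated anti-FSTL3 antibody to printed compounds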
[2] = binders from COS7 lysate, DM2A8 probe, primary screen, torsin A project, cell lysate, small-molecule microarray, fluorescence 635/667 (AID 1065); settings: higher = more signal, COS7 lysate expressing mutant human TOR1A
[3] = binders of probe aFGF2 on microarray, primary screen, stem cell growth factor project, biochemical, small-molecule microarray, fluorescence 635/667 (AID 1067); settings: higher = more signal;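 also: measures binding of biotinylated aFGF2 protein to printed compounds on slides; z-score merges feature fluorescence and signal-to-noise across triplicate slides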
[4] = binders of probe aFGF10 on microarray, primary screen, stem cell growth factor project, biochemical, small-molecule microarray, fluorescence 635/667 (AID 1071); settings: higher = more signal;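 also: score merges 667 nm spot intensity and signal to noise from triplicate slides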
[5] = target: Neurogenic locus notch homolog protein 2 (Homo sapiens) (UniProt Q04721); assay: Notch2 binders on small-molecule microarrays, primary screen, biochemical, small-molecule microarray, 635 nm fluorescence, stem cell growth factors (AID 1073); settings: Notch2 binding, higher = more signal
Sequence of Neurogenic locus notch homolog protein 2 (Homo sapiens) (Q04721 whole entry, looked up, canonical isoform): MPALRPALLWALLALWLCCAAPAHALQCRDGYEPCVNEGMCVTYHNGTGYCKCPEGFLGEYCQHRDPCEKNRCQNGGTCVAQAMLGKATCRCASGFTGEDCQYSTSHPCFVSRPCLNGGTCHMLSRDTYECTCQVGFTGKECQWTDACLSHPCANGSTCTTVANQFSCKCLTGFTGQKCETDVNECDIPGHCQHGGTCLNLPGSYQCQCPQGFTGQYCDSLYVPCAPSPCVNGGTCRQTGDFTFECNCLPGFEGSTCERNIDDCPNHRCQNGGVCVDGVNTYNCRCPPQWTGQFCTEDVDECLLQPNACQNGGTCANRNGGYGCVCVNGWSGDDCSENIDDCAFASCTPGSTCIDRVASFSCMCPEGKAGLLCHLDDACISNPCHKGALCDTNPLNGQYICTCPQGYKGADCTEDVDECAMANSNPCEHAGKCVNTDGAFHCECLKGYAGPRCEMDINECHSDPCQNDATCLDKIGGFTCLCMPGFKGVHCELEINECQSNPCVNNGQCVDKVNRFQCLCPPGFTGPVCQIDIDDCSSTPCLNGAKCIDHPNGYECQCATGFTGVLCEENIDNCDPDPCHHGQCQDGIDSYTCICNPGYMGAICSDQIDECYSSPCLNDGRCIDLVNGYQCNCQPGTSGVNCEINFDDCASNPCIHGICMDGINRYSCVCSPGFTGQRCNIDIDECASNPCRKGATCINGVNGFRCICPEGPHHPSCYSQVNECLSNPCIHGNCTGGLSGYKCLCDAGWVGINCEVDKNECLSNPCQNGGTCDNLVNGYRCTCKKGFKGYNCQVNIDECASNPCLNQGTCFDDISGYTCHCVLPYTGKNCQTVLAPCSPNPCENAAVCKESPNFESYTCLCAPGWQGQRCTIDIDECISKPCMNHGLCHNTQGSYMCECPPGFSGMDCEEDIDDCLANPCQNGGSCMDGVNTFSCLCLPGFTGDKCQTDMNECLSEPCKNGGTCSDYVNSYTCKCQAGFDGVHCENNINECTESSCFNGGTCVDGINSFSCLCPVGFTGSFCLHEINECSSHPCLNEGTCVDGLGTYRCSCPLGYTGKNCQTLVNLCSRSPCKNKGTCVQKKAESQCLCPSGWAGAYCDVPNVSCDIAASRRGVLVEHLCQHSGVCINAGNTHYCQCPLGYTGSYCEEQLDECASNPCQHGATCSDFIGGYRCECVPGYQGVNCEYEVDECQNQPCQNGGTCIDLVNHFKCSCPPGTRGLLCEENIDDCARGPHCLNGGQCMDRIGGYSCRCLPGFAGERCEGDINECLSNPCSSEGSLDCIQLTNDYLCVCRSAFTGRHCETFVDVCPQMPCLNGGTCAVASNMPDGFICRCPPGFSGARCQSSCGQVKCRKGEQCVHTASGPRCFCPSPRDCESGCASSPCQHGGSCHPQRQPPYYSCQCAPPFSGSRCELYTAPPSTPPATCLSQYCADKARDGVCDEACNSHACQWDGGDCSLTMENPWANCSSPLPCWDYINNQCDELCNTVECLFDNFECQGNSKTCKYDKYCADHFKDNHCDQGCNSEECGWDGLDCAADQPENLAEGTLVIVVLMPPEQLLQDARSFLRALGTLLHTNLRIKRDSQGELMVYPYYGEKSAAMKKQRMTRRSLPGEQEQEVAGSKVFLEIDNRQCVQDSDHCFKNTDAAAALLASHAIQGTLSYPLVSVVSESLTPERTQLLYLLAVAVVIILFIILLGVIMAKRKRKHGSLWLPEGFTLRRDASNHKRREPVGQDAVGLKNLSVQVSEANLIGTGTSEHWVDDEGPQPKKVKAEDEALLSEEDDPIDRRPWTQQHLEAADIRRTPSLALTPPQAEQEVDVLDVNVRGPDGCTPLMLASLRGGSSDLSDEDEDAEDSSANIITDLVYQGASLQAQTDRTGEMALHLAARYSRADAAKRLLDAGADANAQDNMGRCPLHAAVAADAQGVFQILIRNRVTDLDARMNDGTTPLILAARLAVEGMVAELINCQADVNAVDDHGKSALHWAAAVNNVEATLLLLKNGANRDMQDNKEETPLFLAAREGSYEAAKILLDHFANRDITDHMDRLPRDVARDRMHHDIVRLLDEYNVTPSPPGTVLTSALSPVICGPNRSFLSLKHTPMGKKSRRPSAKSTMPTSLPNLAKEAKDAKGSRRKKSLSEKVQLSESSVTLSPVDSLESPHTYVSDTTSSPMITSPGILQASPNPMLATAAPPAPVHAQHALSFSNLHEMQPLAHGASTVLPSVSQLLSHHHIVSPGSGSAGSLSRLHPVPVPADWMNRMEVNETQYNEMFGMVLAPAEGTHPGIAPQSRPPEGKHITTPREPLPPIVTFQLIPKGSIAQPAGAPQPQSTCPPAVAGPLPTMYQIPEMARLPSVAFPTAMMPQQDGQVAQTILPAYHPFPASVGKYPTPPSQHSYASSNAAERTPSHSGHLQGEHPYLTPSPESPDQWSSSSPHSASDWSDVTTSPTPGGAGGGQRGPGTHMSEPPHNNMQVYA

[6] = target: Pro-neuregulin-1, membrane-bound isoform (Homo sapiens) (UniProt Q02297); assay: NRG1 binders on small-molecule microarrays, primary screen, psychiatric disease protein project, biochemical, small-molecule microarray, fluorescence 635/667 (AID 1075); settings: NRG1 binding, 635 nm fluorescence, higher = more signal;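 also: score combines 667 nm spot fluorescence with signal to noise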
Sequence of Pro-neuregulin-1, membrane-bound isoform (Homo sapiens) (Q02297 whole entry, looked up, the tested form may be a part, canonical isoform): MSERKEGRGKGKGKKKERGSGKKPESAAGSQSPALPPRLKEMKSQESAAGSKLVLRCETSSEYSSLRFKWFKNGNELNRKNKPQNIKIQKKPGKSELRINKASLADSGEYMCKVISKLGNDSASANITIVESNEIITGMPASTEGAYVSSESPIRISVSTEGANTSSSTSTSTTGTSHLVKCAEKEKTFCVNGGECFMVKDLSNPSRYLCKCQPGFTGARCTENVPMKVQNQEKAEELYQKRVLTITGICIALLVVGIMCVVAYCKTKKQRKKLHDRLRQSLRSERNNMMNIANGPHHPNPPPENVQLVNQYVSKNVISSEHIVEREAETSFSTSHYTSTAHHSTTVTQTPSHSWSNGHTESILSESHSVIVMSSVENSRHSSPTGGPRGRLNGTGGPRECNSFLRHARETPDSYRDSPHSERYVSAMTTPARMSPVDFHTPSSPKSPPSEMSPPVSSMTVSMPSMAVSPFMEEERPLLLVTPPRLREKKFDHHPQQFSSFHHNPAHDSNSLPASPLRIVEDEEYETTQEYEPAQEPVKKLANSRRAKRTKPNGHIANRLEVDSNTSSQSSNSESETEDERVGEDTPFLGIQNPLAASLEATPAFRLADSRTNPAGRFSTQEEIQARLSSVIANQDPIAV

[7] = system: Neuregulin-1 EGF-like domain; assay: binders of neuregulin-1 EGF-like domain, primary screen, biochemical, small-molecule microarray, 635 nm fluorescence (AID 1081); settings: small-molecule microarray binding, higher = more signal;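 also: binding of the protein to compounds printed on small-molecule microarray slides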
[8] = FRG1 promoter luciferase signal modulators, primary screen, FRG1 inhibition for FSHD, cell-based, C2C12 myotubes, firefly/Renilla luciferase, luminescence (AID 1084); settings: higher = more signal, called active from +8 up or from −8 down
[9] = binders of probe aFST on microarray, primary screen, stem cell growth factor project, biochemical, small-molecule microarray, fluorescence 635/667 (AID 1086); settings: higher = more signal;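 also: score merges 667 nm fluorescence with signal-to-noise of each printed compound spot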
[10] = binders of probe aHhip on microarray, primary screen, stem cell growth factor project, biochemical, small-molecule microarray, fluorescence 635/667 (AID 1087); settings: higher = more signal;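 also: score merges spot fluorescence at 667nm with spot signal to noise ratio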
[11] = system: PRMT1 (protein arginine N-methyltransferase 1); assay: PRMT1 binders on small-molecule microarrays, primary screen, biochemical, small-molecule microarray, 635 nm fluorescence (AID 1088); settings: small-molecule microarray binding, higher = more signal;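 also: binding of Prmt1 protein to compounds spotted on small-molecule microarray slides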
[12] = yeast growth modulation, basal conditions, primary screen, YJM789 clinical isolate, OD600, 24 h (AID 1089);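 also: growth of clinical yeast isolate S. cerevisiae YJM 789 seeded 1000 cells per well; test concentration not given here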; settings: S. cerevisiae YJM789 growth, higher = more signal, called active from +8 up or from −8 down
[13] = fission yeast growth modulation, primary screen, strain 972, OD600, 24 h, no modulator (AID 1090);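 also: basal condition with compound alone and no growth modifier present; test concentration not given here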; settings: S. pombe 972 growth, higher = more signal, called active from +8 up or from −8 down
[14] = S. cerevisiae growth modulation with rapamycin, primary screen, strain BY4716, OD600, 96 h (AID 1091); settings: higher = more signal, called active from +8 up or from −8 down; also: test concentration not given here
[15] = target: Torsin-1A-interacting protein 2 (Homo sapiens) (UniProt Q8NFQ8); assay: LULL1 binders on small-molecule microarray, primary screen, cell lysate, human LULL1 lysate, 635/667 nm fluorescence (AID 1092); settings: hLULL1 lysate binding, 635 nm fluorescence, higher = more signal;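 also: probe is lysate of COS7 cells overexpressing human LULL1; score merges per-feature 667 nm fluorescence with signal-to-noise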
Sequence of Torsin-1A-interacting protein 2 (Homo sapiens) (Q8NFQ8 whole entry, looked up): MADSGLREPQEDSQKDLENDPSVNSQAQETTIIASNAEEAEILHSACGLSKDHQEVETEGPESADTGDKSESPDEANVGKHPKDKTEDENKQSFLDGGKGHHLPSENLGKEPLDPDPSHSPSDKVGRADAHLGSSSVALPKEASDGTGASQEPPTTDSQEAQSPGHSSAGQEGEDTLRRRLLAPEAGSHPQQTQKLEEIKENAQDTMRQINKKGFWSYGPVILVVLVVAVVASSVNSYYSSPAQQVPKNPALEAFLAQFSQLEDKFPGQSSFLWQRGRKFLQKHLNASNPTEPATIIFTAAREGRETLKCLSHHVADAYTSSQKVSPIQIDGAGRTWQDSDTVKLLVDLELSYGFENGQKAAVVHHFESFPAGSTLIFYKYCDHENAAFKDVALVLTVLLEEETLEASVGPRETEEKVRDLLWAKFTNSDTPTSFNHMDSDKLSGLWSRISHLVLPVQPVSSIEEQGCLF

[16] = E. coli growth modulation, two-sided OD650, primary screen, E. coli filamentation project, strain DRC41, 24 h (AID 1093); settings: OD650, 24 h, higher = more signal, called active from +8 up or from −8 down;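 also: MC1000 strain lacking acrAB efflux and sulA so SOS filamentation is blocked; test concentration not given here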
[17] = small-molecule microarray binders of probe aLefty2, primary screen, biochemical, biotinylated probe, 635/667 nm fluorescence (AID 1094); settings: higher = more signal;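 also: score merges spot fluorescence near 667 nm with spot signal-to-noise ratio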
[18] = system: Noggin (protein binding on small-molecule microarray); assay: Noggin binders on small-molecule microarray, primary screen, biochemical, 635/667 nm fluorescence (AID 1095); settings: 635 nm fluorescence, higher = more signal;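 also: score merges 667 nm feature fluorescence with signal to noise over triplicate slides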
[19] = target: Neurogenic locus notch homolog protein 3 (Homo sapiens) (UniProt Q9UM47); assay: NOTCH3 binders on small-molecule microarray, primary screen, biochemical, 635/667 nm fluorescence (AID 1096); settings: NOTCH3 binding, 635 nm fluorescence, higher = more signal
[20] = small-molecule microarray binders of probe aEGFR, primary screen, biochemical, biotinylated probe, 635/667 nm fluorescence (AID 1097); settings: higher = more signal;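 also: probe is a biotinylated anti-EGFR antibody binding compounds printed on slides; score combines fluorescence near 667 nm and signal to noise of each spot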

Row | SMILES | composite z-score [1] | composite z-score [2] | composite z-score [3] | composite z-score [4] | composite z-score [5] | composite z-score [6] | composite z-score [7] | z-score [8] | composite z-score [9] | composite z-score [10] | composite z-score [11] | z-score [12] | z-score [13] | z-score [14] | composite z-score [15] | z-score [16] | composite z-score [17] | composite z-score [18] | composite z-score [19] | composite z-score [20]
1 | C=CC[C@]1(C(=O)O)COC(c2ccc(OCCCO)cc2)=N1 | -0.151 | 0.273 | -0.0538 | -0.114 | 0.675 | 1.79 | 1.07 | 0.519 (inactive) | 0.403 | -0.249 | 0.262 | -0.396 (inactive) | -0.636 (inactive) | -0.581 (inactive) | 3.36 | -0.204 (inactive) | -0.0784 | 0.253 | 0.0614 | -0.0828
2 | Cc1ccc(S[C@]2(C(=O)NCC(F)(F)F)CC(=O)N(Cc3ccccc3)[C@@H]2c2ccc(CO)cc2I)cc1 | 0.512 | 0.156 | -0.0502 | 0.284 | 0.0341 | 1.82 | 0.923 | -0.646 (inactive) | 0.164 | -0.236 | 0.29 | -3.01 (inactive) | -2.23 (inactive) | 0.854 (inactive) | 1.62 | -0.161 (inactive) | 0.496 | -0.315 | 0.233 | -0.118
3 | COC(=O)[C@@]1(Cc2ccccc2)[C@H]2c3cc(C(=O)N(C)C)n(CCN4CNCC4=O)c3C[C@H]2CN1C(=O)c1ccccc1 | 1.13 | 1.89 | 0.539 | 0.307 | -0.0763 | 1.71 | 1.22 | 0.37 (inactive) | 2 | 0.478 | 0.304 | 0.258 (inactive) | 0.707 (inactive) | 0.1 (inactive) | 1.42 | -0.0469 (inactive) | 0.96 | -0.652 | 0.0743 | 0.385
4 | COc1cc2c(cc1OC)CN(C(=O)[C@@H]1[C@H]3C(=O)O[C@H](c4ccccc4)[C@H](c4ccccc4)N3[C@H](c3ccc(OCCO)cc3)[C@@]13C(=O)Nc1ccc(C#CC4(O)CCCCCC4)cc13)CC2 | -0.543 | 0.416 | 0.0246 | 1.15 | 1.14 | 1.67 | 1.15 | -0.921 (inactive) | 0.528 | -0.6 | 1.54 | 0.972 (inactive) | 0.888 (inactive) | 5.25 (inactive) | 3.19 | 2.32 (inactive) | -0.438 | 1.47 | 1.08 | -0.244
5 | COC(=O)Cn1c(C(=O)N(C)C)cc2c1C[C@H]1CN(C(=O)c3ccccc3)[C@@](Cc3ccc(F)cc3)(C(=O)OC)[C@@H]21 | 0.0501 | -0.152 | 0.154 | 1.24 | 1.65 | 0.88 | 1.13 | -0.438 (inactive) | 0.114 | -0.15 | -0.397 | 1.28 (inactive) | 1.42 (inactive) | 1.61 (inactive) | 2.81 | -0.581 (inactive) | 0.639 | -0.327 | 0.104 | 0.561
6 | CCOC(=O)C1=CC[C@@H](c2ccc(OCc3ccccc3)c(OC)c2)N(S(=O)(=O)c2ccc(C)cc2)[C@H]1c1ccc(SC)cc1 | 0.152 | 0.718 | 0.162 | 1.02 | 1.54 | 0.876 | 1.11 | -0.895 (inactive) | 1.67 | 0.245 | 1.1 | -0.448 (inactive) | 0.236 (inactive) | 1.94 (inactive) | 3.21 | -0.628 (inactive) | 0.347 | 0.257 | 1.12 | 0.206
7 | CC1CC/C=C\[C@H]2OC34C=CCN(C(C)C)C(=O)[C@H]3N(CCCCCCO)C(=O)[C@@H]4C2C(=O)O1 (stereo not given in full) | 0.315 | -0.671 | -0.143 | -0.178 | -0.357 | 1.06 | 0.147 | 0.286 (inactive) | -0.856 | -0.304 | -1.25 | -1.39 (inactive) | -0.482 (inactive) | -1.27 (inactive) | -1.42 | 2.5 (inactive) | -0.136 | -0.705 | -0.514 | -0.237
8 | CN1C(=O)C2C=CC(C(O)c3cccc(O)c3)N(Nc3ccccc3)C2C1=O (stereo not given) | -0.0512 | -0.201 | 0.0121 | 0.518 | 0.768 | 1.9 | 1.25 | 0.737 (inactive) | 0.495 | 0.0808 | -0.0187 | 0.637 (inactive) | 1.62 (inactive) | 1.1 (inactive) | 0.684 | -0.509 (inactive) | 0.0004 | 0.215 | 0.764 | -0.0251
9 | O=C(NCC(F)(F)F)[C@@H]1c2ccccc2C(=O)N(Cc2ccc(OC(F)(F)F)cc2)[C@H]1c1ccc(CO)cc1 | -0.0966 | 0.661 | -0.0595 | 0.41 | 0.8 | 1.33 | 1.1 | -1.76 (inactive) | 0.208 | -0.25 | 1.53 | -0.54 (inactive) | -0.046 (inactive) | -1.1 (inactive) | 1.81 | 0.583 (inactive) | -0.143 | 0.575 | 0.0891 | -0.0978
10 | COCCCNC(=O)[C@@]1(Sc2ccc(C)cc2)CC(=O)N(C2CCCCC2)[C@@H]1c1ccc(CO)cc1 | 0.863 | -0.596 | 0.0019 | 0.0381 | -0.957 | -0.113 | -0.119 | -0.721 (inactive) | -0.37 | -0.191 | 1.08 | -0.858 (inactive) | 0.478 (inactive) | -0.874 (inactive) | 2.96 | 0.195 (inactive) | 0.0977 | -0.804 | 0.0236 | -0.221

From PubChem BioAssay
